From PubChem BioAssay AID588689 (Southern Research Specialized Biocontainment Screening …, 2011)
Out of some 340,000 compounds screened, about 1,000 (0.29%) were called active. No stated cut-off is given here; in the data, inconclusive means inhibition above about 29% without an active follow-up result; inactive means below that. A selection follows. Results with a measured potency or affinity are listed apart.

Molecular target: Genome polyprotein (Dengue virus type 2 (strain 16681-PDK53)) (UniProt P29991)
Test: Dengue-2 NS5 methyltransferase inhibitors, primary screen, biochemical, confirmation dose response (AID 588689)
Settings: Dengue-2 NS5 methyltransferase capping enzyme assay, at 25 µM, stronger effect = higher value
[1] = measured here: pilot screen replicate inhibition

Row | Compound | inhibition | inhibition [1] [%]
1 | Cc1nn(CCCC(=O)NCc2ccccc2)c(C)c1[N+](=O)[O-] | -1.91% (inactive) | –
2 | CCCn1c(N)c(N(CCOC)C(=O)c2ccc([N+](=O)[O-])c(C)c2)c(=O)[nH]c1=O | -3.56% (inactive) | –
3 | COc1ccc(S(=O)(=O)N2CCN(C(=O)Cc3cccs3)CC2)cc1 | -2.65% (inactive) | –
4 | CC(C)c1nc2ccc(NC(=O)C3CCCCC3)cc2[nH]1 | 4.05% (inactive) | –
5 | O=C(C1=C(O)C(=O)N(CCN2CCOCC2)C1c1ccco1)c1cc2ccccc2o1 (configuration not stated) | -8.02% (inactive) | –
6 | CC(/C=N/n1c(-c2ccco2)n[nH]c1=S)=C\c1ccccc1 | 1.83% (inactive) | –
7 | CC(=C/c1ccccc1)/C=N/n1c(-c2ccco2)n[nH]c1=S | -1.88% (inactive) | 2.73
8 | O=C(Nc1ccccc1C(=O)O)c1ccc2c(c1)C(=O)N(c1cccc([N+](=O)[O-])c1)C2=O | 17.6% (inactive) | –
9 | Cc1ccc(C(=O)O)cc1NC(=O)c1ccc2c(c1)C(=O)N(c1ccc([N+](=O)[O-])cc1)C2=O | -4.57% (inactive) | –
10 | Cc1cc(C(=O)CSc2nnc(N)s2)c(C)n1Cc1ccco1 | -12.5% (inactive) | –
11 | COc1ccc(N2C(=O)C(Cl)=C(N3CCCC3)C2=O)cc1 | -10.6% (inactive) | –
12 | CCc1ccc(N2CCN(C(=O)N3CCOCC3)CC2)cc1 | -8.84% (inactive) | –
13 | COc1ccccc1N1C(=O)C(Cl)=C(N2CCCC2)C1=O | -1.98% (inactive) | 0.315
14 | CCOc1ccc(N2C(=O)CC(N3CCOCC3)C2=O)cc1 (configuration not stated) | -2.04% (inactive) | –
15 | CCOc1ccc(N2C(=O)c3ccccc3C2=O)cc1 | 1.62% (inactive) | –
16 | CCc1ccc(N2C(=O)C(Cl)=C(N3CCCCCC3)C2=O)cc1 | -5.23% (inactive) | –
17 | COc1ccc(OC)c(N2C(=O)C(Cl)=C(N3CCCCC3)C2=O)c1 | 0.68% (inactive) | –
18 | COc1ccc(N2C(=O)C(Cl)=C(N3CCN(Cc4ccccc4)CC3)C2=O)cc1 | -1.61% (inactive) | –
19 | COc1cccc(-c2nc3ccc(C(=O)N4CCCC(O)C4)cc3o2)c1 (configuration not stated) | -1.93% (inactive) | –
20 | CSc1ccc(CN(C)C(=O)c2ccc(S(=O)(=O)Nc3c(C)n(C)n(-c4ccccc4)c3=O)cc2)cc1 | -9.48% (inactive) | –
21 | CCOC(=O)CSc1nnnn1-c1cc(OC)ccc1OC | -2.05% (inactive) | –
22 | C=CC[C@H](CC(=O)NCCO)C(=O)NCCOC(=O)[C@@H](CC=C)Cc1ccc(F)cc1 | -5.62% (inactive) | –
23 | CCCNC(=O)N1C2=NC(C(=O)OC)=C(C(=O)OC)[C@@H]3N(Cc4ccccc4)c4ccccc4[C@]23C[C@H]1CO | -2.73% (inactive) | –

Row | Compound | inhibition | inhibition [1] [%]
24 | CCOC(=O)c1ccc2c(c1)C1C=CCC1C(C(=O)OCC)N2 (configuration not stated) | 10.8% (inactive) | –
25 | CCOC(=O)C1Nc2ccc(C)cc2C2C=CCC12 (configuration not stated) | 8.8% (inactive) | –
26 | CCOC(=O)C1Nc2ccc(Br)cc2C2C=CCC12 (configuration not stated) | 5.02% (inactive) | –
27 | CC(=O)c1ccc2c(c1)C1C=CCC1C(c1ccncc1)N2 (configuration not stated) | 50.2% (inactive) | –
28 | CC(C)CNC(=O)C1Nc2ccc(C(F)(F)F)cc2C2C=CCC12 (configuration not stated) | 2.4% (inactive) | –
29 | O=C(O)c1ccc2c(c1)C1C=CCC1C(c1ccncc1)N2 (configuration not stated) | -11.1% (inactive) | –
30 | CCCC1Nc2ccc(C(=O)O)cc2C2C=CCC12 (configuration not stated) | 11.1% (inactive) | –
31 | O=C(O)C1Nc2ccc(Br)cc2C2C=CCC12 (configuration not stated) | 55.7% (inactive) | –
32 | CCN(CC)S(=O)(=O)c1ccc(N2CCOCC2)c(NC(=O)c2cc3ccccc3oc2=O)c1 | -2.2% (inactive) | –
33 | COC(CNC(=O)c1cnn2c(C)c(Cc3ccccc3)c(C)nc12)OC | -1.46% (inactive) | –
34 | Cc1cc(NC(=O)CSc2nc3cc(Cl)ccc3o2)no1 | 1.78% (inactive) | –
35 | COc1ccc(NC(=S)NN2C(C)CCCC2C)cc1 (configuration not stated) | -6.57% (inactive) | –
36 | Cc1ccc(S(=O)(=O)N(C)CC(=O)N2CCCc3ccccc32)cc1 | 3.9% (inactive) | –
37 | Cc1ccc(S(=O)(=O)N2CCN(C(=O)CN3C(=O)c4ccccc4C3=O)CC2)c(C)c1 | -3.1% (inactive) | –
38 | Cc1cc(C)c(C)c(S(=O)(=O)ON2C(=O)c3ccccc3C2=O)c1C | -4.83% (inactive) | –
39 | COc1ccc(OC)c(S(=O)(=O)ON2C(=O)c3ccccc3C2=O)c1 | 12.6% (inactive) | –
40 | Cc1ccc(S(=O)(=O)ON2C(=O)c3cccc4cccc(c34)C2=O)cc1 | 14.2% (inactive) | –
41 | COC(=O)c1ccnc(SCC(=O)c2ccccc2)c1 | -7.25% (inactive) | –
42 | Cc1cc(C)c(N2C(=O)C3C4CC(=O)C(c5ccccc54)C3C2=O)c(C)c1 (configuration not stated) | -3.14% (inactive) | –
43 | On1c(-c2ccccc2)nc2ccccc21 | -0.77% (inactive) | –
44 | c1ccc(-c2nc3ccccc3c3nc4ccccc4n23)cc1 | 0.36% (inactive) | –
45 | O=C(NCCN1CCOCC1)C1CC(=O)N(c2ccc(Cl)cc2)C1 (configuration not stated) | -16.7% (inactive) | –
46 | S=C(NCc1ccco1)Nc1ccc(Br)cn1 | -6.51% (inactive) | –

Row | Compound | inhibition | inhibition [1] [%]
47 | Cc1ccccc1S(=O)(=O)N(CC(O)CN1CCCCC1)c1ccccc1 (configuration not stated) | -8.27% (inactive) | –
48 | CCOc1ccc(C(=O)Cc2cc(OC)c(OC)cc2[N+](=O)[O-])cc1 | -1.39% (inactive) | –
49 | COc1ccc(C(=Cc2cc(OC)c(OC)cc2[N+](=O)[O-])C(=O)O)cc1 | -1.59% (inactive) | –
50 | CCOc1ccc(N2C(=O)/C(=C\c3ccccc3OC)S(=O)(=O)C2c2cccc([N+](=O)[O-])c2)cc1 (configuration not stated) | -7.02% (inactive) | –
51 | COc1cc(C(=O)N2CCN(c3ccccc3)CC2)c([N+](=O)[O-])cc1OC | -3.88% (inactive) | –
52 | CCOC(=O)C1CCCN(C(=O)c2cn(C)c(=O)c3cc(OC)c(OC)cc23)C1 (configuration not stated) | -5.65% (inactive) | –
53 | C#CCOCCOCCOCCNc1nc(N2CCOCC2)nc(N2CCN(C(=O)CCCCCCCCCCNC(=O)Cn3cc(CCCCCN)nn3)CC2)n1 | 9.92% (inactive) | –
54 | Cc1cc(Cl)ccc1OC(C)C(=O)N1CCCN(C(=O)C(C)Oc2ccc(Cl)cc2C)CC1 (configuration not stated) | -1.34% (inactive) | –
55 | COc1ccc(C2(CNC(=O)CCC(=O)O)CCCC2)cc1OC | -1.37% (inactive) | -4.84
56 | O=C(O)c1ccc(-c2cccc(Cl)c2)o1 | -4.79% (inactive) | –
57 | Cc1[nH][nH]c(=O)c1C(c1ccc(-c2ccc(Cl)cc2)o1)c1c(C)[nH][nH]c1=O | 21% (inactive) | –
58 | Cc1[nH][nH]c(=O)c1C(c1ccc(-c2ccc(Cl)c(Cl)c2)o1)c1c(C)[nH][nH]c1=O | 61.3% (inactive) | –
59 | O=Cc1ccc(-c2ccc(F)cc2)o1 | -6.55% (inactive) | –
60 | CCC(OC(=O)c1nsc(Cl)c1Cl)C(=O)NCC1CCCO1 (configuration not stated) | -4.98% (inactive) | –
61 | CCCc1cc(=O)oc2cc(C)cc(OC(C)C(=O)NCc3cccnc3)c12 (configuration not stated) | -9.54% (inactive) | –
62 | NC(=O)Cn1c(O)c(N=NC(=O)CNC(=O)/C=C/c2ccccc2)c2ccccc21 | 3.88% (inactive) | –
63 | CC(C)CC(COCc1cccc(Cl)c1)N1CCN(C(=O)c2cccc(C(F)(F)F)c2)CCC1=O (configuration not stated) | 0.79% (inactive) | –
64 | CCOc1ccccc1CN1CCNC(=O)C1CC(=O)NC1CCCCCC1 (configuration not stated) | 7.85% (inactive) | –
65 | CC(C)CCn1c(SCC(=O)Nc2ccccc2C(F)(F)F)nc2nccnc2c1=O | -2.66% (inactive) | –
66 | CCOC(=O)C1CCN(S(=O)(=O)c2ccc(CNC(=O)c3ccccc3)s2)CC1 | -13.1% (inactive) | –
67 | COC(=O)Nc1ccc(S(=O)(=O)N2CCCC(C(=O)N3CC(C)OC(C)C3)C2)cc1 (configuration not stated) | -5.54% (inactive) | –
68 | O=C(CSc1nnc2ccc(-c3ccccn3)nn12)Nc1ccc(F)cc1 | 2.75% (inactive) | –
69 | C[C@@H]1CN(C(=O)c2cc(COc3cccc(C(F)(F)F)c3)on2)C[C@H](C)O1 | -9.08% (inactive) | –

Row | Compound | inhibition | inhibition [1] [%]
70 | COc1ccccc1C(=O)Nc1ccnn1C1CCN(Cc2cn(C)c3ccccc23)CC1 | -3.88% (inactive) | –
71 | CCC(CC)=NNc1ccc([N+](=O)[O-])cc1[N+](=O)[O-] | -0.89% (inactive) | –
72 | C/C(CCC(=O)O)=N/Nc1ccc([N+](=O)[O-])cc1[N+](=O)[O-] | -3.25% (inactive) | –
73 | Cc1ccc(CN2CCN(CC(=O)NC(C)CCc3ccccc3)C2=O)cc1 (configuration not stated) | -4.17% (inactive) | –
74 | CCCc1cc(=O)c2ccc(OCC(C)=O)cc2o1 | -9.24% (inactive) | –
75 | CC(C)N(CCNS(=O)(=O)c1ccc(Cl)cc1)C(C)C | 0.97% (inactive) | –
76 | COCCC(=O)NNS(=O)(=O)c1ccc(Cl)cc1 | 5.47% (inactive) | –
77 | CCOc1ccc(NC(=O)c2ccc(S(=O)(=O)N3CCOCC3)cc2)cc1 | 1.78% (inactive) | –
78 | CC(C(=O)O)N1C(=O)C2C3c4ccccc4C(c4ccccc43)[C@@H]2C1=O (some centres not stated) | -2.61% (inactive) | –
79 | CN1C(=O)C2C3c4ccccc4C(c4ccccc43)[C@@H]2C1=O (some centres not stated) | -1.31% (inactive) | –
80 | CCC(C(=O)O)P(=O)(c1ccc(Cl)cc1)c1ccc(Cl)cc1 (configuration not stated) | -8.59% (inactive) | –
81 | COC1=CC(=O)C(OC)=C(OC)C1=O | 6.99% (inactive) | –
82 | CCCCCSc1nncc(=O)[nH]1 | 4.01% (inactive) | –
83 | COc1ccc(-c2cccc(NC(=O)c3cccs3)c2)nn1 | -3.63% (inactive) | –
84 | O=C(CSc1nc2ccccc2s1)Nc1cc(S(=O)(=O)N2CCOCC2)ccc1Cl | -0.74% (inactive) | –
85 | O=C1SCC(c2ccc(Cl)cc2Cl)=NN1Cc1nnc(-c2ccccc2)o1 | -1.48% (inactive) | –
86 | O=c1[nH]cnc2c1sc1nc(-c3ccccc3)c3c(c12)CCCC3 | -9.17% (inactive) | –
87 | O=C(O)CSc1ncnc2c1sc1nc(-c3ccccc3)c3c(c12)CCC3 | 22.7% (inactive) | –
88 | CCN(CC)c1ccc(S(=O)(=O)N2CCOCC2)cc1NC(=O)CSC(=S)N1CCCC1 | -4.86% (inactive) | –
89 | COCCN(C(=O)CSc1nnc(-c2cccc(Cl)c2)n1N)c1c(N)n(CC(C)C)c(=O)[nH]c1=O | -1.15% (inactive) | –
